# Data from PubChem BioAssay (EPA / NIEHS).
# Results filed as inconclusive are left out. Active and inactive are the calls of the source. How the source made its calls: active means hit-call score of the fitted dose curve at least 0.9, where 1 is the maximum; inconclusive means response in the unintended direction; inactive means score below 0.9.
# Assays:
# [1] = molecular target: Neuropeptide Y receptor type 2 (Homo sapiens) (UniProt P49146); test: NVS_GPCR_hNPY2: NovaScreen (NVS) G Protein-Coupled Receptor Assay for human Neuropeptide Receptor Y2 (NPY2) (AID 2283277)
# Sequence of Neuropeptide Y receptor type 2 (Homo sapiens) (P49146 whole entry, looked up): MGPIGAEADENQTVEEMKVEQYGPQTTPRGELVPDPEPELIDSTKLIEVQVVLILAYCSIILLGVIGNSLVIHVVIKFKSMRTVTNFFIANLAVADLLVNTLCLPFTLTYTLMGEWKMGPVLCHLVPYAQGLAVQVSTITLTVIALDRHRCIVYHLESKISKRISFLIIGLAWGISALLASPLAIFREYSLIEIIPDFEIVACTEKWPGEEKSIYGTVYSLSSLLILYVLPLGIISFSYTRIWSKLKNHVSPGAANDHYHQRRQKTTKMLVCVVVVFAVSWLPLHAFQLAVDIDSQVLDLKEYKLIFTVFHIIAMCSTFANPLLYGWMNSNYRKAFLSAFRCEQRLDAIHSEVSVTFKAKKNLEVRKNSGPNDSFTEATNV
# Protocol: (§1) NVS_GPCR_hNPY2 is a biochemical, single-readout assay that uses extracted gene-proteins from SK-N-MC in a cell-free assay. Measurements were taken 1 hour after chemical dosing in a 96-well plate.NVS_GPCR_hNPY2 is one of one assay component(s) measured or calculated from the NVS_GPCR_hNPY2 assay. It is designed to make measurements of radioligand binding, a form of binding reporter, as detected with scintillation counting signals by Filter-based radiodetection technology.Data from the assay component NVS_GPCR_hNPY2 was analyzed into 1 assay endpoint. This assay endpoint, NVS_GPCR_hNPY2, was analyzed in the positive analysis fitting direction relative to DMSO as the negative control and baseline of activity. […] Furthermore, this assay endpoint can be referred to as a primary readout, because the performed assay has only produced 1 assay endpoint. […]
# (§2) Binding assays used specific radioligands (tritiated, iodinated) with non-radioactive competitive displacement ligands in agonist or antagonist protocols (as indicated) and various reference compounds and inhibitors to titrate specific binding to receptors and transporters. Most enzyme assays (CYPs, kinases, phosphatases, proteases, HDACs) used recombinant protein and specific substrates (fluorescence mostly, some colorimetric and radioactive) and inhibitors, followed by a biochemical separation of substrate and product. […]
# [2] = molecular target: human Purinergic Receptor P2Y, P2RY1 (gene 5028) (UniProt P47900); test: NVS_GPCR_hPY2: NovaScreen (NVS) G Protein-Coupled Receptor Assay for human Purinergic Receptor P2Y (AID 2283281)
# Sequence of human Purinergic Receptor P2Y, P2RY1 (gene 5028) (P47900 whole entry, looked up): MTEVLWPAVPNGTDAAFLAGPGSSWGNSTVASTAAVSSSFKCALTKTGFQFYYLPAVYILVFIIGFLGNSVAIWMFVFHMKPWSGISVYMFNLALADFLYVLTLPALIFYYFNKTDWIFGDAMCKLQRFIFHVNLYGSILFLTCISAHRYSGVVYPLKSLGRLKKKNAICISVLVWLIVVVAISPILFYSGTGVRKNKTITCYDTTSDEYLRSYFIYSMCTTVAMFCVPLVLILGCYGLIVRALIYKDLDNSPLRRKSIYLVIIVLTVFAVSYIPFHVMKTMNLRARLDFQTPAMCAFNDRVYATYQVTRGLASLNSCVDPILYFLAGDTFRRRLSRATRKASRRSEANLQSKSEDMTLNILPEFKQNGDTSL
# Procedure, shortened: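 Cell-free radioligand binding using U937-derived protein, 1 h after dosing, filter-based scintillation counting. Screened in duplicate at 25 uM; actives rerun as concentration-response up to 50 uM; loss of signal versus DMSO.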
# [3] = molecular target: human Orphanin, Opioid Related Nociceptin Receptor 1 (ORL1), OPRL1 (gene 4987) (UniProt P41146); test: NVS_GPCR_hORL1: NovaScreen (NVS) G Protein-Coupled Receptor Assay for human Orphanin, Opioid Related Nociceptin Receptor 1 (ORL1) (AID 2283283)
# Sequence of human Orphanin, Opioid Related Nociceptin Receptor 1 (ORL1), OPRL1 (gene 4987) (P41146 whole entry, looked up): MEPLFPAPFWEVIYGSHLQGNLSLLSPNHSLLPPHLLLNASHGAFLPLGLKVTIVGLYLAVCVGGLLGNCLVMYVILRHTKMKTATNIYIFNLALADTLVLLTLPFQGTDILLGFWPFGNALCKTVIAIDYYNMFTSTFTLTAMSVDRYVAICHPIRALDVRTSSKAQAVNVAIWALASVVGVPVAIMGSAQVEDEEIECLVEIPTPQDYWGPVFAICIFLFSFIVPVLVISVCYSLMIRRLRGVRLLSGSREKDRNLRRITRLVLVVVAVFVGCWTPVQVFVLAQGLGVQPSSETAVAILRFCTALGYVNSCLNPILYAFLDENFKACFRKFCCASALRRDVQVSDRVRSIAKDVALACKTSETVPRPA
# Protocol: as §1, with “NVS_GPCR_hORL1” for “NVS_GPCR_hNPY2”, “HEK293” for “SK-N-MC”, “48-well plate.NVS_GPCR_hORL1” for “96-well plate.NVS_GPCR_hNPY2”, “NVS_GPCR_hORL1,” for “NVS_GPCR_hNPY2,”
# as §2
# [4] = molecular target: human Vasopressin 1A Receptor (V1A), AVPR1A (gene 552) (UniProt P37288); test: NVS_GPCR_hV1A: NovaScreen (NVS) G Protein-Coupled Receptor Assay for human Vasopressin 1A Receptor (V1A) (AID 2283284)
# Sequence of human Vasopressin 1A Receptor (V1A), AVPR1A (gene 552) (P37288 whole entry, looked up): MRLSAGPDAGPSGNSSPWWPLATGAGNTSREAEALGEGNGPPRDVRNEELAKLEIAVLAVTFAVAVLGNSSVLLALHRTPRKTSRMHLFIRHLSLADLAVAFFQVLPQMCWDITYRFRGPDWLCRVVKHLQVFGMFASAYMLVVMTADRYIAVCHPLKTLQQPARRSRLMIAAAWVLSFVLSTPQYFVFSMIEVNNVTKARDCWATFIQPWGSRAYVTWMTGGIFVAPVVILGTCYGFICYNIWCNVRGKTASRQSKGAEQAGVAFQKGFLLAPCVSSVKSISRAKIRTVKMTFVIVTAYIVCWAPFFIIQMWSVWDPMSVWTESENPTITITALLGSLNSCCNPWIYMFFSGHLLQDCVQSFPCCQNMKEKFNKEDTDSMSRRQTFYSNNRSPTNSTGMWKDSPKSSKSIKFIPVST
# Procedure, shortened: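 Cell-free radioligand displacement on human platelet preparations, 1.5 h incubation, filter-based scintillation counting. Chemicals first tested in duplicate at 25 uM; actives then run in concentration-response up to 50 uM, loss of signal fitted against DMSO.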
smiles,measurement,setting,value
COc1nc(C)nc(NC(=O)NS(=O)(=O)c2ccccc2CCC(F)(F)F)n1,outcome,[1],inactive
CNC(=S)S,outcome,[2],inactive
same,AC50,[3],40.3 µM (active)
CCOc1cc(Oc2ccc(C(F)(F)F)cc2Cl)ccc1[N+](=O)[O-],outcome,[4],inactive
